Laboratory results reported in PubChem BioAssay (NCATS).
Results filed as inconclusive are left out. Active and inactive are the calls of the source. Calls come from the whole dose curve; as a rule, active = well fitted inhibition curve with a large enough effect; inconclusive = small, poorly fitted or top-dose-only effect; inactive = flat fitted curve, though single readings scatter.

How the values were obtained:
[1] = qHTS profiling for inhibitors of Plasmodium falciparum proliferation (AID 504749);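 note: 0% = DMSO vehicle and full inhibition = artemisinin control; nearly all actives have a fitted effect of over 60% in size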; settings: P. falciparum in erythrocytes, SYBR Green DNA, 72 h, at 28.7 µM (top of the series)
Procedure, shortened: (§1)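 In a 72 h erythrocytic culture (37 C, humidified, 5% CO2) at 2.5% hematocrit and 0.3% starting parasitemia, compounds were tested; SYBR Green I in detergent lysis buffer stained parasite DNA overnight.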

3D7 = test: as above; settings: P. falciparum in erythrocytes, SYBR Green DNA, 72 h; series mostly up to 28.7 µM
Procedure, shortened: as §1

7G8 = test: as above; settings: P. falciparum in erythrocytes, SYBR Green DNA, 72 h; series mostly up to 28.7 µM
Procedure, shortened: as §1

AA1029 = test: as above; settings: P. falciparum in erythrocytes, SYBR Green DNA, 72 h; series mostly up to 28.7 µM
Procedure, shortened: as §1

AS120 = test: as above; settings: P. falciparum in erythrocytes, SYBR Green DNA, 72 h; series mostly up to 28.7 µM
Procedure, shortened: as §1

ATS189 = test: as above; settings: P. falciparum in erythrocytes, SYBR Green DNA, 72 h; series mostly up to 28.7 µM
Procedure, shortened: as §1

ATS95 = test: as above; settings: P. falciparum in erythrocytes, SYBR Green DNA, 72 h; series mostly up to 28.7 µM
Procedure, shortened: as §1

C2A = test: as above; settings: P. falciparum in erythrocytes, SYBR Green DNA, 72 h; series mostly up to 28.7 µM
Procedure, shortened: as §1

CP185 = test: as above; settings: P. falciparum in erythrocytes, SYBR Green DNA, 72 h; series mostly up to 28.7 µM
Procedure, shortened: as §1

CP191 = test: as above; settings: P. falciparum in erythrocytes, SYBR Green DNA, 72 h; series mostly up to 28.7 µM
Procedure, shortened: as §1

CP192 = test: as above; settings: P. falciparum in erythrocytes, SYBR Green DNA, 72 h; series mostly up to 28.7 µM
Procedure, shortened: as §1

CP194 = test: as above; settings: P. falciparum in erythrocytes, SYBR Green DNA, 72 h; series mostly up to 28.7 µM
Procedure, shortened: as §1

CP201 = test: as above; settings: P. falciparum in erythrocytes, SYBR Green DNA, 72 h; series mostly up to 28.7 µM
Procedure, shortened: as §1

CP203 = test: as above; settings: P. falciparum in erythrocytes, SYBR Green DNA, 72 h; series mostly up to 28.7 µM
Procedure, shortened: as §1

CP211 = test: as above; settings: P. falciparum in erythrocytes, SYBR Green DNA, 72 h; series mostly up to 28.7 µM
Procedure, shortened: as §1

CP215 = test: as above; settings: P. falciparum in erythrocytes, SYBR Green DNA, 72 h; series mostly up to 28.7 µM
Procedure, shortened: as §1

CP217 = test: as above; settings: P. falciparum in erythrocytes, SYBR Green DNA, 72 h; series mostly up to 28.7 µM
Procedure, shortened: as §1

CP237 = test: as above; settings: P. falciparum in erythrocytes, SYBR Green DNA, 72 h; series mostly up to 28.7 µM
Procedure, shortened: as §1

CP238 = test: as above; settings: P. falciparum in erythrocytes, SYBR Green DNA, 72 h; series mostly up to 28.7 µM
Procedure, shortened: as §1

CP247 = test: as above; settings: P. falciparum in erythrocytes, SYBR Green DNA, 72 h; series mostly up to 28.7 µM
Procedure, shortened: as §1

O=c1[nH]c(=O)n([C@H]2C[C@H](O)[C@@H](CO)O2)cc1/C=C/Br
inactive: activity, negative = inhibition ([1]; parasite line A) 6.74% | activity, negative = inhibition ([1]; parasite line B) -10.9% | Potency (3D7) | Potency (7G8) | Potency (AA1029) | Potency (AS120) | Potency (ATS189) | Potency (ATS95) | Potency (C2A) | Potency (CP185) | Potency (CP191) | Potency (CP192) | Potency (CP194) | Potency (CP201) | Potency (CP203) | Potency (CP211) | Potency (CP215) | Potency (CP217) | Potency (CP237) | Potency (CP238) | Potency (CP247)

CC(CNC(=O)c1cccnc1)NC(=O)c1cccnc1 (stereo unspecified)
inactive: activity, negative = inhibition ([1]; parasite line A) 8.56% | activity, negative = inhibition ([1]; parasite line B) 11.1% | Potency (3D7) | Potency (7G8) | Potency (AA1029) | Potency (AS120) | Potency (ATS189) | Potency (ATS95) | Potency (C2A) | Potency (CP185) | Potency (CP191) | Potency (CP192) | Potency (CP194) | Potency (CP201) | Potency (CP203) | Potency (CP211) | Potency (CP215) | Potency (CP217) | Potency (CP237) | Potency (CP238) | Potency (CP247)

C=CC(C)(O)CC/C=C(\C)CCC=C(C)C (stereo unspecified)
inactive: activity, negative = inhibition ([1]; parasite line A) 2.76% | activity, negative = inhibition ([1]; parasite line B) -4.38% | Potency (3D7) | Potency (7G8) | Potency (AA1029) | Potency (AS120) | Potency (ATS189) | Potency (ATS95) | Potency (C2A) | Potency (CP185) | Potency (CP191) | Potency (CP192) | Potency (CP194) | Potency (CP201) | Potency (CP203) | Potency (CP211) | Potency (CP215) | Potency (CP217) | Potency (CP237) | Potency (CP238) | Potency (CP247)

NC(N)=O
inactive: activity, negative = inhibition ([1]; parasite line A) 0.0876% | activity, negative = inhibition ([1]; parasite line B) -2.3% | Potency (3D7) | Potency (7G8) | Potency (AA1029) | Potency (AS120) | Potency (ATS189) | Potency (ATS95) | Potency (C2A) | Potency (CP185) | Potency (CP191) | Potency (CP192) | Potency (CP194) | Potency (CP201) | Potency (CP203) | Potency (CP211) | Potency (CP215) | Potency (CP217) | Potency (CP237) | Potency (CP238) | Potency (CP247)

O=P(O)(O)O
inactive: activity, negative = inhibition ([1]; parasite line A) 1.79% | activity, negative = inhibition ([1]; parasite line B) 16.4% | Potency (3D7) | Potency (7G8) | Potency (AA1029) | Potency (AS120) | Potency (ATS189) | Potency (ATS95) | Potency (C2A) | Potency (CP185) | Potency (CP191) | Potency (CP192) | Potency (CP194) | Potency (CP201) | Potency (CP203) | Potency (CP211) | Potency (CP215) | Potency (CP217) | Potency (CP237) | Potency (CP238) | Potency (CP247)

N[C@H](CC(=O)O)C(=O)O
inactive: activity, negative = inhibition ([1]; parasite line A) 6.17% | activity, negative = inhibition ([1]; parasite line B) 8.93% | Potency (3D7) | Potency (7G8) | Potency (AA1029) | Potency (AS120) | Potency (ATS189) | Potency (ATS95) | Potency (C2A) | Potency (CP185) | Potency (CP191) | Potency (CP192) | Potency (CP194) | Potency (CP201) | Potency (CP203) | Potency (CP211) | Potency (CP215) | Potency (CP217) | Potency (CP237) | Potency (CP238) | Potency (CP247)

C[C@H](O)CN(C)C
inactive: activity, negative = inhibition ([1]; parasite line A) 9.28% | activity, negative = inhibition ([1]; parasite line B) 3.53% | Potency (3D7) | Potency (7G8) | Potency (AA1029) | Potency (AS120) | Potency (ATS189) | Potency (ATS95) | Potency (C2A) | Potency (CP185) | Potency (CP191) | Potency (CP192) | Potency (CP194) | Potency (CP201) | Potency (CP203) | Potency (CP211) | Potency (CP215) | Potency (CP217) | Potency (CP237) | Potency (CP238) | Potency (CP247)

NC(=S)NS(=O)(=O)c1ccc(N)cc1
inactive: activity, negative = inhibition ([1]; parasite line A) -3.33% | activity, negative = inhibition ([1]; parasite line B) -5.51% | Potency (3D7) | Potency (7G8) | Potency (AA1029) | Potency (AS120) | Potency (ATS189) | Potency (ATS95) | Potency (C2A) | Potency (CP185) | Potency (CP191) | Potency (CP192) | Potency (CP194) | Potency (CP201) | Potency (CP203) | Potency (CP211) | Potency (CP215) | Potency (CP217) | Potency (CP237) | Potency (CP238) | Potency (CP247)

CCOc1ccc(S(=O)(=O)O)c2cccnc12
inactive: activity, negative = inhibition ([1]; parasite line A) 8.12% | activity, negative = inhibition ([1]; parasite line B) 6.17% | Potency (3D7) | Potency (7G8) | Potency (AA1029) | Potency (AS120) | Potency (ATS189) | Potency (ATS95) | Potency (C2A) | Potency (CP185) | Potency (CP191) | Potency (CP192) | Potency (CP194) | Potency (CP201) | Potency (CP203) | Potency (CP211) | Potency (CP215) | Potency (CP217) | Potency (CP237) | Potency (CP238) | Potency (CP247)

CC(C)(C)CC(C)(C)c1cc(Cc2cc(C(C)(C)CC(C)(C)C)cc(-n3nc4ccccc4n3)c2O)c(O)c(-n2nc3ccccc3n2)c1
inactive: activity, negative = inhibition ([1]; parasite line A) 10.8% | activity, negative = inhibition ([1]; parasite line B) 2.7% | Potency (3D7) | Potency (7G8) | Potency (AA1029) | Potency (AS120) | Potency (ATS189) | Potency (ATS95) | Potency (C2A) | Potency (CP185) | Potency (CP191) | Potency (CP192) | Potency (CP194) | Potency (CP201) | Potency (CP203) | Potency (CP211) | Potency (CP215) | Potency (CP217) | Potency (CP237) | Potency (CP238) | Potency (CP247)

FC(F)(F)COCC(F)(F)F
inactive: activity, negative = inhibition ([1]; parasite line A) 12.5% | activity, negative = inhibition ([1]; parasite line B) -2.69% | Potency (3D7) | Potency (7G8) | Potency (AA1029) | Potency (AS120) | Potency (ATS189) | Potency (ATS95) | Potency (C2A) | Potency (CP185) | Potency (CP191) | Potency (CP192) | Potency (CP194) | Potency (CP201) | Potency (CP203) | Potency (CP211) | Potency (CP215) | Potency (CP217) | Potency (CP237) | Potency (CP238) | Potency (CP247)
